GPR151 activ – activates the human receptor GPR151; Q8TDV0; PathHunter beta-arrestin GPR151 cells, luminescence; activation, % at 11.2 µM; 650,000 compounds, 1% hits; in the data active means activation above about 4.9%;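 further: 0% = median of compound wells and 100% = cells with positive control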
Target sequence (Q8TDV0 whole entry, looked up): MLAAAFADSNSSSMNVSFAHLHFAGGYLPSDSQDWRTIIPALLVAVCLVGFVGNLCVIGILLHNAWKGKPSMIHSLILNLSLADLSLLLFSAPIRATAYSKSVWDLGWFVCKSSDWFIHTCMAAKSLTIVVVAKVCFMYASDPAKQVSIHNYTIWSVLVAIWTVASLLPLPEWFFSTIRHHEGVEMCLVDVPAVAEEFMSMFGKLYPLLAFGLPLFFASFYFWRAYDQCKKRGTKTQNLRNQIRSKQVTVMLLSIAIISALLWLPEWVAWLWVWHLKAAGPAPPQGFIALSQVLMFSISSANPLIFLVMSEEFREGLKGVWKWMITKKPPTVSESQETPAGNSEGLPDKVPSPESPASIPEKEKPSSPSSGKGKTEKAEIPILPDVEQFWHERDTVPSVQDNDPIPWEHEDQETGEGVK
FBW7 activator – activators of human E3 ligase FBW7. Q969H0. AlphaScreen FBW7–phospho-cyclin E peptide binding, activator screen. AID 1259310. 650,000 compounds, 0.13% hits. normalized activity (activation), % at 26.1 µM; in the data active means normalized activity above about 1.9%;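 further: purified mutant Fbw7 with reduced substrate affinity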
MITF primary – inhibitors of human MITF | O75030 | inhibition, % at 2.6 µM | AlphaScreen MITF homodimerization, bead proximity signal | 650,000 compounds, 0.91% hits; in the data active means inhibition above about 50%;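 further: 0% = vehicle wells with protein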
TEAD-YAP inh – TEAD-YAP interaction inhibition | HEK-TIYL cells, TEAD-Gal4/YAP UAS-luciferase luminescence | 640,000 compounds, 1.4% hits | inhibition, % at 9.12 µM; in the data active means inhibition above about 32%;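 further: 0% = median of test compound wells and 100% = reference inhibitor wells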
GPR151 conf act – confirmation of human GPR151 activators; shares compounds with GPR151 activ; GPR151 PathHunter beta-arrestin cells, luminescence, 90 min; % of EA-reagent control over plate median; activation, % at 11.2 µM; 6,700 tested, under 10 active;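 active means mean percent activation across replicates above the confirmation screen cutoff of 4.91%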
GPR119 ag – activates human GPR119 in a GPR151 counter-screen; shares compounds with GPR151 activ; GPR119 PathHunter beta-arrestin cells, luminescence, 90 min; 0 = compound-well median, 100 = enzyme-acceptor control; activation, % at 11.2 µM; 6,700 compounds, 0.3% hits; AID 1508611;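 active means mean percent activation in the counterscreen above 29.09%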;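 further: counterscreen on off-target GPR119 to flag nonselective hits from the GPR151 activator screen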
Active calls of the source: *; nt = not tested or not shown; ! = not active in a repeat. Shown are actives, neighbours in structure and some others; about 3.5% of the full set was active somewhere.

SMILES | GPR151 activ | FBW7 activator | MITF primary | TEAD-YAP inh | GPR151 conf act | GPR119 ag
CCC(Sc1nnc(C)c(=O)[nH]1)C(=O)Nc1sc2c(c1C#N)CCCC2 (stereo not drawn) | 0 | 0 | 6 | 3 | nt | nt
FC(F)(F)c1ccc(Cn2cnc3c(NC4CCN(Cc5ccccc5)CC4)nc(Nc4cnccn4)nc32)cc1 | 3 | 0 | 15 | 7 | nt | nt
CCC(=O)N1CCN(c2ccc(Cl)cc2N)CC1 | 1 | 0 | -2 | -1 | nt | nt
COc1ccc(-c2cc(N3CCN(C(=O)COc4ccc(C)cc4OC)CC3)ncn2)cc1 | -1 | 0 | 15 | 1 | nt | nt
COc1cc(O)ccc1CN1CCc2nnc(C3CCCO3)n2CC1 (stereo not drawn) | 1 | 0 | 7 | -7 | nt | nt
CCN(CC)C(=O)c1sc(NC(=O)/C=C/c2ccc3c(c2)OCO3)c(C#N)c1C | 3 | 0 | 11 | 7 | nt | nt
CC(=O)Nc1ccc(OC(=O)c2cccc(Oc3ccc([N+](=O)[O-])cc3)c2)cc1 | -2 | 0 | 50 | -2 | nt | nt
O=C1[C@H]2[C@H]3[C@H](O)[C@H](O)C/C(=N\OCc4ccccc4)[C@H]3CC[C@H]2C(=O)N1C1CCCCC1 | 5.8* | 1 | 2 | nt | 2 | 21
COc1ccc(C2C(C(=O)NCC3COc4ccccc4O3)c3ccccc3C(=O)N2c2ccc(OC)cc2)cc1 (stereo not drawn) | 7.2* | 0 | 8 | 8 | 0 | -8
COc1ccc(S(=O)(=O)Nc2ccc(-c3cn4ccsc4n3)cc2)cc1C | 13* | 0 | 6 | 7 | 1 | 9
CCOc1ccc(NC(=O)COC)cc1 | 5.4* | 0 | 2 | -13 | 1 | 6
NC(=O)COc1ccc(/C=N/NC(=O)CSc2ncccn2)cc1 | 1 | 0 | 1 | 5 | nt | nt
O=C(OCc1ccc(Br)cc1)c1ccc(N2CCCC2=O)cc1 | 7.3* | 0 | 3 | 4 | 1 | 14
Nc1nnc(SCc2nnc(-c3ccc(F)cc3)o2)s1 | -1 | 1 | 9 | -18 | nt | nt
Cc1nc2ccccc2n1CC(=O)N1CCc2c(nc(N3CCCC3)[nH]c2=O)C1 | 17* | 0 | 12 | 6 | -1 | 5
O=[N+]([O-])c1ccc(CSC2=NCCN2S(=O)(=O)c2ccccc2)cc1 | 5.1* | 1 | 24 | 1 | 1 | -1
Nc1c2c(nc3c1CCC3)CCCC2 | 5.0* | 0 | 19 | -3 | 0 | -1
Cc1cnc(NC(=O)Cc2ccsc2)s1 | 6.3* | 0 | 4 | -1 | 0 | -1
CCOC(=O)C1CCN(c2ccc(C=C3C(=O)N(C)C(=O)N(C)C3=O)cn2)CC1 | 5.2* | 0 | -1 | -5 | 0 | 4
Cc1cc(C)nc(N/N=C/c2cc(Br)cc(Br)c2O)n1 | -2 | -1 | 50 | 13 | nt | nt
CCCCSc1nc2sc3c(c2c(=O)n1-c1ccccc1)CCCC3 | 0 | 0 | -4 | -6 | nt | nt
CCC(C)Nc1c([N+](=O)[O-])cc(C(=O)O)cc1[N+](=O)[O-] (stereo not drawn) | 0 | 0 | 6 | 3 | nt | nt
COC(=O)C(C)Oc1ccc2c(C)c(Cc3ccccc3)c(=O)oc2c1 (stereo not drawn) | 0 | 0 | -19 | -6 | nt | nt
O=C1CCCN1CCCNc1nc(N2CCC(N3CCOCC3)CC2)nc2c1ncn2C1CCCCC1 | 14* | 0 | -2 | -1 | 0 | -6
O=C(Cc1ccc(Br)cc1)c1ccc(O)cc1O | 0 | 0 | -1 | -17 | nt | nt
SMILES | GPR151 activ | FBW7 activator | MITF primary | TEAD-YAP inh | GPR151 conf act | GPR119 ag
COc1ccc(-c2cc(NCCc3ccc(O)cc3)nc(N)n2)cn1 | 1 | 0 | -9 | 31 | nt | nt
CCOC(=O)CN1C(=O)C(O)=C(C(C)=O)C1c1ccc(I)cc1 (stereo not drawn) | 0 | 0 | 6 | 0 | nt | nt
CCOc1cc(/C=C2\SC(=S)N(CCOC)C2=O)ccc1O | 0 | 1 | 17 | 5 | nt | nt
Cc1nn(-c2ccccc2)c2c1CC(C#N)(c1ccccn1)C1CCCN21 (stereo not drawn) | 0 | 0 | 7 | 11 | nt | nt
COc1ccc(N2C(=O)NC(=O)/C(=C\c3ccc(F)cc3)C2=O)cc1 | 5.5* | 0 | -5 | 2 | 1 | 16
CC(C)(C)C(=O)NC1(C(F)(F)F)NC(=O)N(c2ccccc2F)C1=O (stereo not drawn) | 6.6* | 0 | -11 | -1 | 1 | 10
CC(C(=O)O)N1C(=O)/C(=C/C=C/c2ccccc2)SC1=S (stereo not drawn) | 7.4* | 0 | 1 | -7 | 1 | 17
COc1ccc(C2Nc3ccc(C(=O)c4ccccc4)cc3NC3=C2C(=O)CC(C)(C)C3)cc1 (stereo not drawn) | -1 | 0 | 8 | 15 | nt | nt
CC1=C(C(=O)NC(C)C)C2(CCCCC2)OC1=O | 7.3* | 0 | -6 | -4 | 1 | -7
N#Cc1c(-c2ccccc2)cc(-c2cccc([N+](=O)[O-])c2)c(C#N)c1N | 5.9* | 0 | -11 | 14 | -1 | -2
Cc1cc(=O)oc2cc(OC(=O)CN3C(=O)c4cccc([N+](=O)[O-])c4C3=O)ccc12 | 0 | 0 | 13 | 4 | nt | nt
CCCCN(C)Cc1c(C(=O)N2CCN(C3CCCCC3)CC2)nc2ccccn12 | 7.3* | 0 | 14 | 4 | 1 | 6
COCCCNC(=O)CCCc1cn(C)c2ccccc12 | 6.6* | 0 | -6 | -8 | 0 | 1
O=C(COc1ccc(F)cc1)Nc1cccc(C(=O)O)c1 | 6.5* | 0 | 6 | -10 | 1 | 18
Cc1cc(C(=O)COC(=O)c2cccc(NS(C)(=O)=O)c2)c(C)n1-c1ccccc1 | -1 | 0 | 8 | 25 | nt | nt
Cc1cccc(NC(=O)C2CCCN(S(=O)(=O)c3ccc4c(c3)oc(=O)n4C)C2)c1 (stereo not drawn) | 1 | 0 | 0 | -11 | nt | nt
Cc1ccc(C(=O)Nc2nnc(S(=O)(=O)N3c4ccccc4CC3C)s2)cc1 (stereo not drawn) | 5.6* | 0 | -4 | -3 | 0 | -2
Oc1ccc(-c2nc(-c3cccc(C(F)(F)F)c3)c(-c3ccccc3)[nH]2)cc1 | 5.8* | 0 | 7 | 12 | 0 | -4
CCOc1ccc(N2C(=O)CC3(CC(Cl)N=N3)C2=O)cc1Cl (stereo not drawn) | 0 | 0 | -17 | -13 | nt | nt
c1ccc(CN2CCC(N3CCN(C4CCCC4)CC3)CC2)cc1 | 5.1* | 0 | 31 | 11 | 0 | 6
Cc1ccc(/C=C2\SC(N3CCOCC3)=NC2=O)cc1 | -1 | 0 | 15 | -18 | nt | nt
Nc1ccc(-c2cnc3c(N4CCN(C(=O)c5ccco5)CC4)nccn23)cc1 | -1 | 0 | -8 | -60 | nt | nt
COc1cccc(C=O)c1OCc1ccc(F)cc1 | 5.2* | 0 | -12 | 0 | 1 | -5
O=C(N/N=C/c1ccc(Cl)c([N+](=O)[O-])c1)c1cc(-c2ccccc2)n[nH]1 | 7.2* | 0 | 21 | -8 | 0 | -10
O=c1oc2c(Br)cc(Br)c(O)c2s1 | 1 | -1 | 8 | -11 | nt | nt

Source: PubChem BioAssay
